Measured values taken from PubChem BioAssay AID588726 (The Scripps Research Institute Molecular Screening Center, 2011).
Among all 360,000 compounds or so, about 8,200 (2.3%) were called active. What follows is part of a selection rich in actives, with near analogues and random picks from the rest. A number with no mark means an inactive call. Cut-off read from the data, not from the text of the source: active = inhibition above about 27%; inactive = the rest.

Biological target: Fructose-bisphosphate aldolase (Mycobacterium tuberculosis (strain ATCC 25618 / H37Rv)) (UniProt P9WQA3)
Sequence (P9WQA3 whole entry, looked up): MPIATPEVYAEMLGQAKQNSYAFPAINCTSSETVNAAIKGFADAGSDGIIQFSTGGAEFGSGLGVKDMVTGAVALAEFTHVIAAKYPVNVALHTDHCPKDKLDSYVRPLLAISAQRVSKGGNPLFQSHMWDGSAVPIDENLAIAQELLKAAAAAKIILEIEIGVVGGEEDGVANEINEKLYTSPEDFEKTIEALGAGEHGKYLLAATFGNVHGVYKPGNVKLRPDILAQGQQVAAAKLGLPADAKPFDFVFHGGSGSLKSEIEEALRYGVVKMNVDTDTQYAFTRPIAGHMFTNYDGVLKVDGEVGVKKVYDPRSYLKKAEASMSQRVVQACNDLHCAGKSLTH
Assay: M. tuberculosis aldolase activity blockers – biochemical, fluorescence, strain H37Rv, primary screen (AID 588726);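 note: 0% = vehicle and 100% = reference inhibitor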
Details: purified M. tuberculosis FBA, fluorescence read-out, at 1 µM, active compounds read high

SMILES | inhibition
CCCCc1nc(NCCN)c(C#N)c2c1CSC(C)(C)C2 | 5.12%
CN(C)C(=O)c1cccn(Cc2cccc(C(F)(F)F)c2)c1=O | 0.45%
Cc1ccc2nc(-c3cccnc3)c(NC3CCCC3)n2c1 | 2.23%
CC(C)COP(=O)(c1ccc(N(C)C)cc1)C(Nc1ccccc1)c1cccnc1 (centres undefined) | 6.04%
CCOC(=O)c1cccc(NC(=O)CN2C(=O)C3CC=CCC3C2=O)c1 (centres undefined) | -2.2%
COC(=O)N1CN(C(=O)OC)CN(C(=O)OC)C1 | 0.37%
O=C(CCc1ccccc1)Nc1cccc(-c2nnc(-c3ccco3)o2)c1 | 26.9% (active)
COc1cccc2sc3cc(NCC[C@@H]4CCCN4C)ccc3c(=O)c12 | 40.4% (active)
N#CCc1c[nH]c2ccc([N+](=O)[O-])cc12 | -4.4%
Cc1ccc(NC(=O)CN(C)C(=O)COC(=O)c2nccnc2N)cc1 | 88.8% (active)
CCOC(=O)C1CCN(C(=O)Cc2c(C(=O)O)[nH]c3ccccc23)CC1 | 3.52%
Cc1coc2c1c(C)cc1oc(=O)c(CC(=O)NCC(=O)N[C@H](C(=O)O)C(C)C)c(C)c12 | 105% (active)
CC(NC(=O)COc1ccc(-c2ccccc2)cc1)C1CCCO1 (centres undefined) | 0.11%
CC(=O)c1cccc(-n2nnnc2SCC(=O)NNC(=O)C2CCCCC2)c1 | 3.69%
N#Cc1ccccc1NC(=O)c1cccc(COc2ccc(Cl)cc2Cl)c1 | -1.7%
CCCS(=O)(=O)Nc1ccc(-c2cn3c(n2)SCC3)cc1 | 0.71%
CCOCCc1c(O)nc(SCC(=O)NCc2ccco2)[nH]c1=O | 2.42%
CC1CCN(S(=O)(=O)c2ccc3c(c2)n(C)c(=O)n3C)CC1 | -1.94%
COc1ccc(-n2c(C)nn(CC3CC3)c2=O)cc1 | -1.25%
CCOC(=O)/C=C/C(=O)OCC(=O)NC(c1ccccc1)c1ccccc1 | 1.96%

SMILES | inhibition
CC[C@@]1(C(=O)OC)N[C@H](CN(C)C(C)=O)[C@@H]2C(=O)N(C)C(=O)[C@@H]21 | -0.4%
Cc1nnc(NC(=O)CSc2nccn2-c2cccc(C)c2C)s1 | 1.13%
COc1ccc(CNC(=O)c2ccc3oc(C(C)C)nc3c2)cc1 | 0.16%
Cc1cccc(-n2cc(CN3CCN(C(=O)c4ncn[nH]4)CC3)c(-c3cccc(F)c3)n2)c1 | -3.35%
Cc1ccc(Cn2cc(C(=O)NN)c(=O)c3ccc(F)cc32)cc1 | -0.43%
O=C(Nc1cccc2ccccc12)N1CCC2(CC1)OCCO2 | 44.6% (active)
O=C(Nc1cccc(Cl)c1)c1cncn1-c1ccc(F)cc1 | 6.15%
COC(=O)c1ccc([C@@H](O)[C@H](C)C(=O)CC(=O)OC(C)(C)C)cc1 | 0.55%
COCc1cc(=O)n2[nH]c(C)c(-c3ccccc3)c2n1 | 102% (active)
O=C(NCCN1CCOCC1)c1ccc2c(c1)N(Cc1ccc(Cl)cc1)CCS2 | 32.2% (active)
C/C(=N\NC(=O)c1ccc(CSc2nc(C)cc(C)n2)cc1)C1CCCCC1 | -4.8%
C[C@H]1CN([C@@H](C)CO)C(=O)CCCn2nncc2CO[C@@H]1CN(C)S(=O)(=O)c1cccc(C#N)c1 | 1.03%
COc1cccc(N(CC(=O)NC2CCCC2)C(=O)Cn2nnc(-c3ccc(C)o3)n2)c1 | 2.95%
COCCNc1ncnc2c1ncn2[C@H]1CN(Cc2ccc(OC)cc2)C[C@@H](CO)O1 | 1.53%
CC12CN3CCN(CC(C3)/C1=N\NC(=O)c1ccccc1N)C2 | 1.1%
O=C(O)/C=C/c1cn(-c2ccccc2)nc1-c1cccs1 | 57.3% (active)
COc1ccc(/C=N/n2c(C)cc(C)cc2=O)cc1 | 3.54%
Nc1ncnc2c1ncn2[C@@H]1O[C@H](C(=O)N2CCCN(Cc3ccccc3F)CC2)[C@@H](O)[C@H]1O | -2.6%
COc1ccc(C2CC(c3ccccc3)=NN2C(=O)c2ccc(Cl)c([N+](=O)[O-])c2)cc1 (centres undefined) | -0.72%
CCOC(=O)N1CCC(NC(=O)c2cnn3ccccc23)CC1 | 30.3% (active)

SMILES | inhibition
c1ccc(-c2cc(N3CCCCC3)c3ccccc3n2)cc1 | 0.14%
COc1ccc(NC(=O)C2C3C=CC(C3)C2C(=O)NCc2ccccn2)c(OC)c1 (centres undefined) | 3.99%
Cc1oc(-c2ccccc2F)nc1CS(=O)(=O)CC(=O)NCCCN(C)C1CCCCC1 | -2.64%
CN(CC(=O)NCCc1ccccn1)S(=O)(=O)c1ccc(Cl)cc1 | -1.58%
Clc1cccc(Cc2c(-c3cccc(Cl)c3)nc3ccc(Cl)cn23)c1 | 6.59%
CC(C)C(=O)Nc1ccc2c3c(cccc13)CC2 | -0.4%
Nc1ccccc1C(=O)NC1CCCCNC1=O (centres undefined) | 68.5% (active)
O=C(CSc1nnc(-c2ccncc2)n1C1CCCCC1)Nc1ccccc1 | -1.22%
CCCC(O)(c1ccccc1)C(c1ccccc1)c1ccccn1 (centres undefined) | -3.41%
O=C(Nc1ccc(F)c([N+](=O)[O-])c1)C1CC(=O)N(Cc2ccccc2)C1 (centres undefined) | -0.61%
CC(C)(C)OC(=O)NNc1c2ccccc2nc2ccccc12 | 74.1% (active)
Cc1ccc(NC(=O)CCCNC(=O)c2ccc(Cl)cc2)cc1S(=O)(=O)N1CCOCC1 | 1.07%
FC(F)(F)c1ccc(-c2cccc3c2C2CC3CCN2Cc2ccccc2)cc1 (centres undefined) | 4.42%
CSCCNC(=O)c1ccc2nc(Cc3ccccc3F)oc2c1 | 3.27%
CCc1cccc(C)c1NC(=O)COC(=O)Cc1ccsc1 | 4.93%
CC1(C)CC(=O)C=C(c2ccc(COC(=O)c3cc(F)cc(F)c3)cc2)C1=O | -0.96%
CCN(C(=O)Nc1cccc2ccccc12)c1ccccc1 | 75.4% (active)
COC(=O)c1cc(N2CCNCC2)nc2ccccc12 | 12.9%
CS(=O)(=O)Nc1cccc(C2=NN(C(=O)c3cccc(F)c3)C(c3cccs3)C2)c1 (centres undefined) | 5.49%
